Source: PubChem BioAssay
A selection: hits, their analogues and other compounds. The true share with any hit is near 2.9%.
PAFAH2 inh: PAFAH2 (human) inhibition | actives 0.99% (n = 340,000) | inhibition, % at 3.39 µM | recombinant PAFAH2, FP-rhodamine activity probe, fluorescence polarization;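 active means inhibition above the mean over all tested compounds plus 3 SD, cut at about 30% in these data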;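 further: inhibitors block probe labeling of enzyme so polarization drops; 0% = enzyme with DMSO and 100% = wells lacking PAFAH2 protein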
rCAG RNA binder: binds r(CAG) RNA repeats; actives 1.3% (n = 370,000); r(CAG) RNA repeat, TO-PRO-1 dye displacement fluorescence; inhibition, % at 3 µM;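 active means inhibition above the plate cutoff, the mean of all test compounds on that plate plus 3 SD, cut at about 35% in these data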;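 further: 0% = DMSO alone and 100% = 100 µM mitoxantrone as full dye displacement; higher means more dye released from RNA so lower well fluorescence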
PAFAH1B3 inh: blocks human PAF acetylhydrolase 1B catalytic subunit 3 | Q15102 | recombinant PAFAH1B3, FP-rhodamine probe, fluorescence polarization | inhibition, % at 3.39 µM | actives 0.28% (n = 340,000) | AID 492972;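 active means inhibition above the screen-wide average of all tested compounds plus 3 SD, cut at about 25% in these data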;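 further: 0% = enzyme with DMSO only and 100% = wells lacking PAFAH1B3 protein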
Target sequence (Q15102 whole entry, looked up): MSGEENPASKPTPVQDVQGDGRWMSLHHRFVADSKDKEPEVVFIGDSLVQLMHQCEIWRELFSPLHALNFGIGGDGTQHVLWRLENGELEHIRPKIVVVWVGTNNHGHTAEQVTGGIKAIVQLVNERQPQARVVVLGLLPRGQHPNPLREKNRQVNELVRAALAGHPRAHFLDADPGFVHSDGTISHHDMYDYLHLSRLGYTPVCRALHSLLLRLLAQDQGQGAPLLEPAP
ZTA DNA inh: counter-screen for EBNA-1 inhibitors: inhibitors of Epstein-Barr virus ZTA; P03206; actives 0.15% (n = 320,000); ZTA-DNA binding, fluorescence polarization; inhibition, % at 11 µM; in the data active means inhibition above about 33%
Target sequence (P03206 whole entry, looked up): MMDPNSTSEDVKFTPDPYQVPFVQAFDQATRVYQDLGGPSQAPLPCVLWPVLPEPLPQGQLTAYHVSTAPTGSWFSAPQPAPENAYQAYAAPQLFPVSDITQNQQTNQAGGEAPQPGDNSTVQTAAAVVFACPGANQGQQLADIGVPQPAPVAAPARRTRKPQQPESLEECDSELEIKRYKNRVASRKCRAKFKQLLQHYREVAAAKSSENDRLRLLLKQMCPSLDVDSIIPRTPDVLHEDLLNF
EBNA-1 inh: blocks EBNA-1 binding to DNA; actives 0.34% (n = 300,000); EBNA-1 DNA binding, fluorescence polarization; inhibition, % at 14.8 µM; in the data active means inhibition above about 28%
PAFAH1B2 inh: inhibitors of human PAFAH1B2. actives 1.2% (n = 340,000). recombinant PAFAH1B2, FP-rhodamine activity probe, fluorescence polarization. P68402. inhibition, % at 3.39 µM;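 active means inhibition above the mean of all tested compounds plus 3 SD, cut at about 24% in these data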;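 further: 0% = enzyme with DMSO and 100% = wells lacking PAFAH1B2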
rCAG binder conf: r(CAG) RNA repeat binding, confirmation. shares compounds with rCAG RNA binder. TO-PRO-1 dye displacement fluorescence. inhibition, % at 3 µM. actives 70% (n = 4,300). AID 652065;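 active means inhibition above a per-plate cutoff, the mean inhibition of sample wells plus 3 SD, cut at about 35% in these data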;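 further: loss of TO-PRO-1 fluorescence as compound displaces dye from 1x1 AA loop RNA; 0% = DMSO only wells and 100% = 100 µM mitoxantrone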
DNA CAG counter: DNA CAG dye complex inhibition counter-screen | shares compounds with rCAG RNA binder | d(CAG) DNA oligo TO-PRO-1 dye displacement, fluorescence | inhibition, % at 3 µM | actives 94% (n = 4,300);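 active means inhibition above its plate's cutoff, the mean test-well inhibition plus 3 SD, cut at about 4.8% in these data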;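 further: 0% = DNA dye mix with DMSO and 100% = 100 µM mitoxantrone; hits displace the dye from DNA and so lower well fluorescence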
dCAG dye DR: disrupts DNA CAG TO-PRO-1 complex in dose response. actives 20% (n = 250). IC50, µM. shares compounds with rCAG RNA binder. DNA CAG/GTC duplex TO-PRO-1 dye displacement fluorescence; in the data active means IC50 below about 10 µM
The depositor's hits bear a star; i = inactive; . = no result shown.

SMILES | PAFAH2 inh | rCAG RNA binder | PAFAH1B3 inh | ZTA DNA inh | EBNA-1 inh | PAFAH1B2 inh | rCAG binder conf | DNA CAG counter | others
Nc1c(C(=O)O)sc2nc(-c3ccccc3)cc(-c3ccc(Cl)cc3)c12 | -2 | 76* | 7 | 11 | 9 | -1 | 71* | 37*
CC1(C(=O)NS(=O)(=O)Cc2cccc(Cl)c2)CCN1C(=O)C/C=C/c1ccccc1 (stereo not drawn) | . | 39* | . | . | . | . | 35* | 8.3*
Cc1nn(-c2ccccc2)nc1C(=O)Nc1ccccc1C(=O)NCC1CC1 | . | 1 | . | . | . | . | . | .
CCCCC(=O)c1ccc(OC(=O)c2ccc([N+](=O)[O-])cc2)cc1 | 2 | 2 | -5 | . | . | 0 | . | .
Cc1ccc2nc(Cl)nc(-c3ccccc3)c2c1 | 4 | -1 | 3 | -15 | -6 | 2 | . | .
COc1ccc(C(=O)OCCN2CCN(C3CN(Cc4cn(Cc5ccccc5C(F)(F)F)nn4)S(=O)(=O)C3)CC2)cc1OC (stereo not drawn) | . | 0 | . | . | . | . | . | .
O=C(C1CC1)N1CCN=C1SCc1ccc(F)cc1 | -2 | 1 | 6 | -21 | 5 | 6 | . | .
Cc1cc(/C=C2\SC(=S)NC2=O)c(C)n1-c1ccccc1 | . | 48* | . | -4 | 5 | . | 36* | 16*
COc1cc(O)c(C(C)=O)cc1OC | 4 | 4 | 1 | -12 | 6 | 1 | . | .
Cc1c(Cc2ccccc2)c(=O)oc2cc(OCc3nn[nH]n3)ccc12 | -13 | 38* | -2 | 3 | 1 | 7 | 36* | 9.1*
O=C(CSc1nnc(-c2ccncc2)n1-c1ccc(Br)cc1)c1ccccc1 | . | 3 | . | . | . | . | . | .
Cc1c(Cc2ccccc2)c(=O)oc2cc(OCC(=O)N[C@@H](Cc3ccccc3)C(=O)O)ccc12 | 6 | 42* | 6 | -10 | -3 | 10 | 45* | 12*
CCOc1ccc(C2=Nn3c(nnc3-c3ccccc3OC)SC2)cc1 | -3 | -4 | 15 | -31 | 5 | 5 | . | .
Cc1ccc(C)c(NC(=O)c2ccccc2NS(=O)(=O)c2cc([N+](=O)[O-])ccc2C)c1 | 8 | 40* | 7 | 2 | 7 | 0 | 77* | 43*
C/C(=N/NC(=O)c1cc2ccccc2cc1O)c1ccco1 | -7 | 51* | 15 | -8 | -11 | 5 | 11 | 9.0*
Cc1ccc(S(=O)(=O)C(C#N)c2nc3ccccc3nc2OCCO)cc1 (stereo not drawn) | -6 | 62* | 2 | 6 | 9 | 7 | 52* | 15*
CCOC(=O)c1sc(N2N=C(C)/C(=C\c3ccc(OCC(=O)OC)cc3)C2=O)nc1C | 4 | 52* | -1 | -27 | 2 | 4 | 45* | 10*
Cc1cc(NS(=O)(=O)c2ccc(NC(=O)COc3ccc(Cl)c(C)c3)cc2)no1 | -7 | 41* | -5 | . | . | 2 | 32 | 8.3*
CC(C)NC(=O)Cn1c(-c2cncs2)nc2ccccc21 | . | 1 | . | . | . | . | . | .
O=C1NC(=S)S/C1=C\c1cc(Cl)cc(Cl)c1O | -25 | 38* | -43 | . | . | -28 | 47* | 15*
Cc1ccc(-c2csc(/C(C#N)=C/Nc3ccc4c(c3)OCCO4)n2)cc1 | 1 | 3 | -9 | 3 | 7 | 1 | . | .
COc1ccc(C)cc1Nc1ccc(C(=O)O)cc1[N+](=O)[O-] | 4 | -2 | 4 | 22 | -1 | 5 | . | .
Cc1ccc(CSCCC(=O)NCCc2ccc(Cl)cc2)cc1 | -2 | 0 | 1 | -3 | 10 | 15 | . | .
O=S(=O)(c1cccs1)N1CCC(c2cn3ccccc3n2)CC1 | . | 7 | . | . | . | . | . | .
